Measured values: PubChem BioAssay AID504321 (NMMLSC, 2011)
Active and inactive are the calls of the source.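 How the source made its calls: active means GFP response vs DMSO above 150% with enough events counted; inconclusive means fewer than 70 events counted for a yeast strain; inactive means the rest.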

Assay: yeast MEP2-GFP fusion level changes, TOR pathway – flow cytometry, third cherry pick, S. cerevisiae, confirmation (AID 504321);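 further: median per-cell GFP fluorescence by flow cytometry across all yeast cells; ratio of sample to DMSO median GFP so 100% equals the DMSO level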
Conditions: S. cerevisiae MEP2-GFP strain, 3 h, at 10 µM, active compounds read high

SMILES | GFP response vs DMSO
CN(C)C(=O)Oc1ccnc2cc(Cl)ccc12 | 108% (inactive)
CCN1CCN(c2ncnc3ccc(Br)cc23)CC1 | 112% (inactive)
CN(C)C(=O)Oc1ccc(Cl)c2cccnc12 | 110% (inactive)
Cc1ccc2c(c1N)C(=O)c1ccccc1C2=O | 103% (inactive)
C/C(O)=C(\C#N)C(=O)Nc1cc(Br)ccc1Br | 112% (inactive)
CN1CCN(c2ncnc3ccc(Br)cc23)CC1 | 101% (inactive)
